Here are results for 46 compounds from PubChem BioAssay AID2685 (National Center for Advancing Translational Sciences (NCATS), 2010).

Molecules are shown by their SMILES. Among all 320,000 compounds or so, about 2,100 (0.66%) were called active. Not shown: some 53% with an inconclusive outcome. The sample holds actives, similar compounds and a random draw of the others, so the mix is not that of the screen. The call rests on the fitted dose curve; in most records, active means well fitted inhibition curve with a large enough effect in the signal ratio, with a control signal flat (not every such curve was filed as active); inconclusive means small, poorly fitted or top-dose-only effect, or effect the other way, or a change in a side signal; inactive means flat fitted curve, though single readings scatter; the % refers to the signal ratio.
Potency means the concentration at half of the fitted maximal effect.

The nature of the experiment: qHTS Assay for Lipid Storage Modulators in Drosophila S3 Cells.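 On cell number change: cells counted by Cell Tracker Red CMTPX staining in the red channel.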 On lipid storage change, negative = inhibition: on the % scale 0 is the no-effect control and ±100 the full control effect. The following applies: BODIPY lipid droplet fluorescence, 18-24 h, cells fed with added oleic acid; cell number change: measured here: cell count max response; series mostly up to 46.1 µM; lipid storage change, negative = inhibition: at the top concentration. Put shortly:
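Drosophila S3 cells loaded with oleic acid (400 uM, as added) and compounds at several concentrations; lipid droplets imaged by 488-nm laser-scanning cytometry, 500–530 nm intensity and object ratio to cell channel. Percent activity normalized to 20 uM Triacsin C.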
For orientation: Quantitative high-throughput screening tests each substance at several concentrations.
As for `O=C(NP(=O)(N1CCCC1)N1CCCC1)C1=C(N2CCOCC2)/C(=C/c2cccc([N+](=O)[O-])c2)CC1`, the “lipid storage change, negative = inhibition” value is 19.1% (inactive).

As to `CCOc1ccccc1NS(=O)(=O)c1ccc(OC)c(OC)c1`, the “lipid storage change, negative = inhibition” value is 3.17% (inactive) and the cell number change is -6.31%. Take `O=C1/C(=C\c2ccsc2)N2CCC1CC2`: the “lipid storage change, negative = inhibition” value is -13% (inactive) and the cell number change came out at 5.98%. For `CC1Cc2ccccc2N1C(=O)CNc1ccccc1N1CCCCC1` (stereo not drawn), in that order: -0.0673% (inactive) and 1.48%. On the same counts, the results for `CCOC(=O)C1(Cc2ccc(Cl)cc2)CCN(C(=O)c2cc(C)nc(C)n2)CC1` are 0.881% (inactive) and -4.86%.

With `Cc1cc(N/N=C/c2ccc(O)cc2O)nc(N2CCOCC2)n1`, the “lipid storage change, negative = inhibition” value is -0.596% (inactive) and the cell number change was -4.63%. Turning to `COc1ccccc1C1(CC(=O)Nc2nccs2)CCOC(C(C)C)C1` (stereo not drawn), the result was inactive. On to `Cc1ccc(-c2cc(C(F)(F)F)n3ncc(C(=O)NCc4ccco4)c3n2)cc1`, for which the “lipid storage change, negative = inhibition” value was -6.97% (inactive) and the cell number change is -26.7%. Regarding `COc1cccc(CNC(=O)CC2Sc3ccccc3NC2=O)c1` (stereo not drawn), the “lipid storage change, negative = inhibition” value was -8.39% (inactive). As for `CC(C)(C)c1cc(OC(=O)c2ccncc2)ccc1O`, the “lipid storage change, negative = inhibition” value is -0.115% (inactive) and the cell number change was found to be -10.2%. Take `CCN1CCCC1CNS(=O)(=O)c1c(C)cc(C)cc1C` (stereo not drawn): the “lipid storage change, negative = inhibition” value was 17% (inactive) and the cell number change was -11.3%. On to `Cc1c(NC(=O)CSCc2c(F)cccc2Cl)c(=O)n(-c2ccccc2)n1C`, for which the “lipid storage change, negative = inhibition” value was 5.12% (inactive) and the cell number change is 19%. Take `CC(=O)c1nn(-c2ccc(Cl)cc2)c(=O)[nH]c1=O`: the result was inactive.

`Cc1ccc(C)n1NC(=O)c1ccccc1`: the “lipid storage change, negative = inhibition” value is -7.54% (inactive) and the cell number change amounted to 1.97%. On the same counts, the results for `CC(CSc1nnnn1-c1ccccc1)Cn1c(N2CCN(C)CC2)nc2c1c(=O)[nH]c(=O)n2C` (stereo not drawn) are 4.96% (inactive) and -4.1%. Regarding `CCCCOc1ccc(C(O)(CCN2CCOCC2)c2ccccc2)cc1` (stereo not drawn), the “lipid storage change, negative = inhibition” value is -10.2% (inactive) and the cell number change amounted to -14.2%. On the same counts, the results for `CCc1cc(=O)oc2c(C)c(OC(C)C(=O)N3CC[C@@]4(O)CCCC[C@H]4C3)ccc12` (stereo partly drawn) are 3.29% (inactive) and 14.6%. Turning to `CC(C)c1ccc(CNCCCSc2ncccn2)cc1`, the compound was classed as inactive and the cell number change is -5.03%. Take `Cc1cc(C)c(OCC(=O)Nc2ccc(S(=O)(=O)N3CCOCC3)cc2)c(C)c1`: the Potency was 2.31 µM (active) and the cell number change is 10.8%. For `Cc1ccc(NS(=O)(=O)c2ccc(NC(=O)C3CCCO3)cc2)cc1` (stereo not drawn), the “lipid storage change, negative = inhibition” value was -28% (inactive) and the cell number change is -28.7%.

Regarding `Cc1cc(C)cc(OC(=O)COc2ccccc2C)c1`, the “lipid storage change, negative = inhibition” value is 0.642% (inactive) and the cell number change is 16.2%. As to `COCCCn1c(SCC(=O)NC(C)C)nnc1-c1ccccc1`, the “lipid storage change, negative = inhibition” value is 9.76% (inactive) and the cell number change was 1.73%. For `O=C(NCCCN1CCOCC1)C(=O)NCC1OCCN1S(=O)(=O)c1cc(F)ccc1F` (stereo not drawn), in that order: 4.03% (inactive) and 10.3%. Take `CC(C)(C)N(Cc1ccccc1)C(=O)COC(=O)c1ccc(Br)o1`: the “lipid storage change, negative = inhibition” value was 15.1% (inactive) and the cell number change came to -7.45%. Turning to `CCOc1ccc(CCNC(=O)Cn2cccc2C(=O)c2ccccc2)cc1OCC`, the Potency was 16.4 µM (active) and the cell number change is -22.9%. Turning to `CN(C)c1nc(NCc2ccccc2)nc(N/N=C/c2ccccc2F)n1`, the Potency was 23.1 µM (active).

As to `CSCC[C@H](NC(=O)Nc1cccc(C(F)(F)F)c1)C(=O)O`, the Potency was 14.6 µM (active) and the cell number change is -1.65%. On to `C[C@H](NC(=O)Nc1cccc(C(F)(F)F)c1)C(=O)O`, for which the result was inactive and the cell number change came to 14.7%.

For `CCOC(=O)c1sc2nc(CSc3nc4ccccc4n3CC)[nH]c(=O)c2c1C`, the “lipid storage change, negative = inhibition” value is 1% (inactive) and the cell number change amounted to -16.4%. For `COCCOc1ccc(C(F)(F)F)cc1NC(=O)COC(=O)c1c(C)noc1C`, in that order: -14% (inactive) and -13.3%.

Regarding `CSc1nnc(-c2ccccc2)c(-c2ccccc2)n1`, the “lipid storage change, negative = inhibition” value was 11.7% (inactive) and the cell number change came to -3.83%. For `CCC(C)NC(=O)CN1C(=O)C(CC)Sc2ccccc21` (stereo not drawn), in that order: -2.81% (inactive) and -9.92%.

With `CSc1nnc(N2C(=O)C(O)=C(C(=O)c3ccco3)C2c2cccc(Cl)c2)s1` (stereo not drawn), the “lipid storage change, negative = inhibition” value is -16.9% (inactive).

Take `O=C(O)CN1CCCC1=Nc1ccccc1`: the call was inactive and the cell number change is 7.34%. As for `CCN1C(=O)[C@H]2[C@@H](c3ccc(SC4CCCCC4)cc3)N[C@@](CC(C)C)(C(=O)OC)[C@H]2C1=O`, the Potency is 8.2 µM (active). Take `Cc1ccc(C(=O)c2oc3nc(C)cc(C)c3c2N)cc1`: the compound was called inactive and the cell number change was -19%. `Cc1ccc(-c2ccc(S(=O)(=O)N3CCCC3)cc2)cc1`: the “lipid storage change, negative = inhibition” value is 14.6% (inactive). With `Cc1ccc(-n2c(C)cc(/C=N/NC(=O)c3ccncc3)c2C)c(C)c1`, the Potency was 18.4 µM (active) and the cell number change was -26.9%. Turning to `CNC(=O)COC(=O)c1c2c(nc3ccccc13)CCC2`, the “lipid storage change, negative = inhibition” value was 0.527% (inactive) and the cell number change was -0.369%. For `O=C(Nc1ccnn1C1CCN(Cc2ccc(O)c(Cl)c2)CC1)C1CCCC1`, in that order: -0.76% (inactive) and 6.1%. For `C=CCn1c(O)c(C=Nc2ccccc2)sc1=S`, in that order: 12.5% (inactive) and 8.83%. For `CC/C(O)=C(/C#N)c1nnc2n1CCCCC2`, the compound was called inactive and the cell number change was 8.5%. On the same counts, the results for `O=C(Nc1ccccc1O)c1nc(Cl)ccc1Cl` are “inactive” and 9.99%. Turning to `CN(C)c1ccc(/C=N/NC(=O)c2ccccc2O)o1`, the “lipid storage change, negative = inhibition” value was 1.62% (inactive). Take `CCc1cc[n+](C2=C([O-])c3ccccc3C(=O)/C2=N\S(=O)(=O)c2cccs2)cc1`: the Potency is 1.84 µM (active) and the cell number change turned out to be 2.59%.

Turning to `O=C(OCCCN=C1NS(=O)(=O)c2ccccc21)c1ccc(F)cc1`, the “lipid storage change, negative = inhibition” value was 19.4% (inactive) and the cell number change is -17.4%.
